In PubChem BioAssay (NCI) one finds growth data, which are given here for 9 molecules.

The panel holds about 83,000 compounds, 20% with a hit somewhere; the sample as a whole holds those more often.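 Results are percent growth after 48 hours of single-concentration exposure. 100 means growth as in untreated cells, lower positive values show inhibition; negative values down to -100 show cell death.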 Unmarked numbers belong to inactive results. Activity calls are given as the source filed them. How the source made its calls: active means growth percent below 10; inactive means the rest.

Test systems include HCT-15 colon; HT29 colon; SNB-75 CNS; SNB-19 CNS; U251 CNS; PC-3 prostate; SK-MEL-5 melanoma; UACC-62 melanoma; LOX IMVI melanoma; SK-MEL-28 melanoma; SK-MEL-2 melanoma; EKVX NSCLC; SN12C renal; UO-31 renal; TK-10 renal; ACHN renal; CAKI-1 renal; CCRF-CEM leukemia; MOLT-4 leukemia; A498 renal.
Common to all, as to assay: NCI-60 one-dose screen, 48 h (100 = growth as untreated, 0 = no growth, -100 = all killed)
Holding throughout (conditions): 10 µM unless noted

In the case of `O=C1CCC(N2C(=O)c3cccc(NCCCC4CCN(CCNC(=O)c5cc6c(o5)C(=O)c5ccccc5C6=O)CC4)c3C2=O)C(=O)N1` (centres undefined), the growth with HCT-15 colon is -80.8% (active); in the experiment on HT29 colon it was 1.94% (active); in the experiment with SNB-75 CNS, -99.2% (active); in the experiment on SNB-19 CNS it was -96% (active); with U251 CNS it was -83.6% (active); with PC-3 prostate it was 2.13% (active). Besides, the growth in the experiment with SK-MEL-5 melanoma is -99.4% (active); in the experiment on UACC-62 melanoma, -96.2% (active); in the experiment with LOX IMVI melanoma it was -90.1% (active); with SK-MEL-28 melanoma it was -6.88% (active); with SK-MEL-2 melanoma it was -46.4% (active); with EKVX NSCLC it was -61.8% (active). Besides, the growth was -95.4% (active) with SN12C renal; -72.9% (active) in the experiment with UO-31 renal; -70.6% (active) in the experiment with TK-10 renal; -92.4% (active) in the experiment on ACHN renal; -26.4% (active) with CAKI-1 renal; 21% in the experiment on CCRF-CEM leukemia. Further, the growth in the experiment with MOLT-4 leukemia is 21.8%.

Consider `Nc1ccc(-c2cc3c(Nc4ccc(OCc5cccc(F)c5)c(Cl)c4)ncnc3s2)cc1`, for which the growth in the experiment with HCT-15 colon is 32.9%; in the experiment on HT29 colon it was 84.5%; with SNB-75 CNS, 87.2%; with SNB-19 CNS it was 77.3%; with U251 CNS, 57%; in the experiment on PC-3 prostate, 29.6%. Further, the growth in the experiment with SK-MEL-5 melanoma was 57.7%; with UACC-62 melanoma it was 55.7%; in the experiment on LOX IMVI melanoma, 24.5%; in the experiment on SK-MEL-28 melanoma it was 39.3%; in the experiment with SK-MEL-2 melanoma, 25.3%; in the experiment with EKVX NSCLC it was 21.5%. Further, the growth with SN12C renal is 48.4%; in the experiment with UO-31 renal, 19.6%; with TK-10 renal, 32.5%; in the experiment with ACHN renal, 29.6%; in the experiment on A498 renal, 39.3%; in the experiment on CCRF-CEM leukemia it was 24%. The growth with MOLT-4 leukemia is 30%.

Consider `CN(C)CCOC(=O)Nc1ccc(Cl)cc1`, for which the growth with HCT-15 colon is 108%; in the experiment on HT29 colon it was 82.7%; with SNB-75 CNS, 96.3%; in the experiment with SNB-19 CNS, 106%; in the experiment with U251 CNS, 101%; in the experiment on PC-3 prostate, 65.4%. In addition, the growth is 99% with SK-MEL-5 melanoma; 97.2% with UACC-62 melanoma; 101% in the experiment on LOX IMVI melanoma; 115% with SK-MEL-28 melanoma; 79.4% in the experiment with SK-MEL-2 melanoma; 101% in the experiment on EKVX NSCLC. Besides, the growth in the experiment on SN12C renal was 107%; in the experiment with UO-31 renal, 71.2%; in the experiment with TK-10 renal, 95.1%; in the experiment on A498 renal it was 113%; in the experiment on CCRF-CEM leukemia, 80.5%; in the experiment with MOLT-4 leukemia, 89.9%.

As for `CCN(CC)CCOC(=O)Nc1ccccc1Cl`, the growth in the experiment with HCT-15 colon was 102%; with HT29 colon, 80.4%; in the experiment on SNB-75 CNS, 108%; with SNB-19 CNS it was 99.4%; with U251 CNS it was 99.3%; with PC-3 prostate, 71.7%. In addition, the growth in the experiment on SK-MEL-5 melanoma was 105%; with UACC-62 melanoma it was 99.2%; in the experiment with LOX IMVI melanoma it was 101%; in the experiment with SK-MEL-28 melanoma, 108%; in the experiment on SK-MEL-2 melanoma, 88.3%; in the experiment with EKVX NSCLC, 106%. The growth was 103% in the experiment with SN12C renal; 80.4% in the experiment with UO-31 renal; 86.1% in the experiment on TK-10 renal; 114% in the experiment with A498 renal; 75.7% in the experiment with CCRF-CEM leukemia; 94.7% in the experiment on MOLT-4 leukemia.

For `O=c1[nH]nc(-c2ccc(Cl)cc2)cc1Cc1ccccc1`, the growth is 103% with HCT-15 colon; 108% in the experiment on HT29 colon; 88.3% in the experiment with SNB-75 CNS; 101% in the experiment with SNB-19 CNS; 92.5% with U251 CNS; 90.9% with PC-3 prostate. In addition, the growth was 105% in the experiment with SK-MEL-5 melanoma; 79.3% with UACC-62 melanoma; 93.4% in the experiment with LOX IMVI melanoma; 114% with SK-MEL-28 melanoma; 101% in the experiment on SK-MEL-2 melanoma; 86% with EKVX NSCLC. Besides, the growth was 103% in the experiment on SN12C renal; 61.7% in the experiment with UO-31 renal; 109% with TK-10 renal; 92.7% with ACHN renal; 110% with A498 renal; 81.6% in the experiment on CCRF-CEM leukemia. For the same molecule, the growth in the experiment with MOLT-4 leukemia is 79.6%.

On to `O=C(NC(=S)Nc1ccc(-c2nc3ccccc3[nH]2)cc1)c1ccc2ccccc2c1`, for which the growth in the experiment with HCT-15 colon was 29.2%; with HT29 colon, 21.8%; in the experiment on SNB-75 CNS, -62.4% (active); in the experiment on SNB-19 CNS, 66.2%; with U251 CNS, 13.9%; with PC-3 prostate it was 22.8%. The growth is 14.7% in the experiment on SK-MEL-5 melanoma; 34.1% in the experiment on UACC-62 melanoma; -45.8% (active) with LOX IMVI melanoma; 40.5% in the experiment with SK-MEL-28 melanoma; 98.2% in the experiment on SK-MEL-2 melanoma; 58.2% in the experiment on EKVX NSCLC. The growth with SN12C renal was 15.9%; in the experiment on UO-31 renal, -84.4% (active); in the experiment on ACHN renal, -0.473% (active); in the experiment with CAKI-1 renal, 24.5%; in the experiment with CCRF-CEM leukemia, 49.6%; in the experiment with MOLT-4 leukemia, 59%.

With `CCOC(=O)c1c(C)[nH]c(C(=O)CCC(=O)OC)c1C`, the growth with HCT-15 colon is 92.4%; with HT29 colon, 86.7%; in the experiment with SNB-75 CNS, 106%; in the experiment on SNB-19 CNS, 106%; in the experiment with U251 CNS it was 99.9%; in the experiment with PC-3 prostate it was 81.2%. For the same molecule, the growth with SK-MEL-5 melanoma was 106%; in the experiment on UACC-62 melanoma, 101%; in the experiment with LOX IMVI melanoma, 103%; with SK-MEL-28 melanoma it was 111%; with SK-MEL-2 melanoma it was 83.1%; in the experiment with EKVX NSCLC it was 95.2%. Moreover, the growth in the experiment on SN12C renal is 110%; in the experiment with UO-31 renal it was 92.7%; with A498 renal, 119%; in the experiment on CCRF-CEM leukemia it was 92.8%; in the experiment on MOLT-4 leukemia, 93%.

On to `CCC(C)NCc1ccccc1` (centres undefined), for which the growth in the experiment on HCT-15 colon is 107%; with HT29 colon, 84.9%; in the experiment with SNB-75 CNS, 95.9%; in the experiment with SNB-19 CNS it was 102%; with U251 CNS, 102%; in the experiment with PC-3 prostate, 78.1%. In addition, the growth with SK-MEL-5 melanoma is 106%; with UACC-62 melanoma, 95.3%; in the experiment with LOX IMVI melanoma it was 102%; in the experiment with SK-MEL-28 melanoma it was 112%; with SK-MEL-2 melanoma, 92.6%; with EKVX NSCLC, 103%. Moreover, the growth is 100% in the experiment with SN12C renal; 88% in the experiment with UO-31 renal; 96.9% with TK-10 renal; 88.8% in the experiment with A498 renal; 83.4% in the experiment on CCRF-CEM leukemia; 93.5% in the experiment with MOLT-4 leukemia.

Consider `C=CCN1C(=O)[C@]2(SC1=S)[C@H](c1cccc(Cl)c1)CN(C)[C@]21C(=O)NC2C=CC(Cl)=C[C@H]21` (some centres undefined), for which the growth in the experiment with HCT-15 colon is 27%; in the experiment on HT29 colon, 27.9%; with SNB-75 CNS, 44.4%; in the experiment on SNB-19 CNS, 59.9%; with U251 CNS, 67.8%; in the experiment with PC-3 prostate it was 7.5% (active). Further, the growth with SK-MEL-5 melanoma was 42%; in the experiment on UACC-62 melanoma, 36.1%; in the experiment with LOX IMVI melanoma it was 13.3%; in the experiment on SK-MEL-28 melanoma, 64.1%; in the experiment with SK-MEL-2 melanoma, 44.2%; in the experiment with EKVX NSCLC, 38.4%. Further, the growth with SN12C renal is -53.6% (active); in the experiment on UO-31 renal, -41.2% (active); in the experiment with TK-10 renal it was 70.9%; with A498 renal it was 76.8%; in the experiment with CCRF-CEM leukemia it was 4.67% (active); in the experiment with MOLT-4 leukemia it was -17.7% (active).
